This note sets out measurements from PubChem BioAssay (EPA / NIEHS).

Active and inactive are the calls of the source. The calls were made as follows: active = hit-call score of the fitted dose curve at least 0.9, where 1 is the maximum; inactive = score below 0.9.

Chain of Cellular tumor antigen p53 (Homo sapiens) (P04637 whole entry, looked up): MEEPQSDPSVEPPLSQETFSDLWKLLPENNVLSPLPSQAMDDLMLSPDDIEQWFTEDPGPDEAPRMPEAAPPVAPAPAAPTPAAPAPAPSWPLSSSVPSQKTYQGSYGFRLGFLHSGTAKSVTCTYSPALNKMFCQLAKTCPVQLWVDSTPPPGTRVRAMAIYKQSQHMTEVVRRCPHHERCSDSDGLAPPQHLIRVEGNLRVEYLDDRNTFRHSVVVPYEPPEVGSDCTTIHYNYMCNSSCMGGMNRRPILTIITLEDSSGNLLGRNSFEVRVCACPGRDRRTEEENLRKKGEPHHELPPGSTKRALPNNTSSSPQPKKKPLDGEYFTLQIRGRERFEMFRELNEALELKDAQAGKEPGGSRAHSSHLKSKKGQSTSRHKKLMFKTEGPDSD

Read-out in one assay: Thyroid Hormone Responsive (THRSP), THRSP (gene 7069)
In words: LTEA_HepaRG_THRSP: Life Technologies and Expression Analysis (LTEA) Assay for Thyroid Hormone Responsive (THRSP) using HepaRG (AID 2283536). As to conditions: mRNA level, 48 h; actives raise or lower the signal. Summed up: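 THRSP transcript quantified by Fluidigm qRT-PCR against three housekeeping genes after 48 h chemical exposure of HepaRG cells in serum-free induction medium; eight-point half-log series, top 100 uM, 0.5% DMSO vehicle, duplicate wells.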
Regarding `Cc1[nH]cnc1C[C@H]1CCc2c(C)c3ccccc3n2C1=O`, the compound was called inactive.

As for `CCCCCCc1ccc(O)cc1O`, the compound was classed as inactive.

As for `CC(=O)OC[C@H]1O[C@@](COC(C)=O)(O[C@H]2O[C@H](COC(C)=O)[C@@H](OC(C)=O)[C@H](OC(C)=O)[C@H]2OC(C)=O)[C@@H](OC(C)=O)[C@@H]1OC(C)=O`, the call was inactive.

Usually AC50 stands for the concentration at which the activity in the assay is half-maximal. With `O=P(OC(CCl)CCl)(OC(CCl)CCl)OC(CCl)CCl`, the AC50 is 94.4 µM (active).

For `COc1ccc(-n2nc(C(F)F)cc2-c2ccc(S(C)=O)cc2)cc1` (configuration not stated), the result was inactive.

On to `O=C(O)c1cc(N=Nc2ccc(S(=O)(=O)Nc3ccccn3)cc2)ccc1O`, for which the outcome was inactive.

`CC(C)c1cccc(C(C)C)c1N1C(=O)c2ccc(O)cc2C1=O`: the AC50 is 90.2 µM (active).

As to `CC(=O)OCCC(C)C`, the call was inactive.

For `O=C(O)c1cccc(N(Cc2cccnc2)c2ccc(OC(F)F)c(OC(F)F)c2)c1`, the compound was called inactive.

Read-out in the next assay: Cellular tumor antigen p53 (Homo sapiens) (UniProt P04637)
The assay can be described thus: LTEA_HepaRG_TP53: Life Technologies and Expression Analysis (LTEA) Assay for Tumor Protein P53 (TP53) using HepaRG (AID 2283537). Conditions: mRNA level, 48 h; actives raise or lower the signal. Summed up:
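Gain or loss of TP53 mRNA signal is scored relative to 0.5% DMSO after 48 h chemical treatment of HepaRG liver cells, tested in duplicate at eight half-log concentrations up to 100 uM.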
For the compound `O=c1n(CC2CO2)c(=O)n(CC2CO2)c(=O)n1CC1CO1` (configuration not stated), the concentration at half-maximal activity (AC50) was 90.1 µM (active).

Regarding `O=C1CCC(N2C(=O)c3ccccc3C2=O)C(=O)N1` (configuration not stated), the outcome was inactive.

As to `Cc1ccc(S(=O)(=O)O)cc1C`, the compound was classed as inactive.

As to `C1N2CN3CN1CN(C2)C3`, the compound was classed as inactive.

`COC(=O)c1c(Cl)c(Cl)c(C(=O)OC)c(Cl)c1Cl`: the compound was classed as inactive.

On to `CN(C)c1ccc(N=NS(=O)(=O)O)cc1`, for which the result was inactive.

Turning to `CC(C)CC(C)(O)C#CC(C)(O)CC(C)C` (configuration not stated), the outcome was inactive.

For the compound `O=C1OC(=O)C2C3C=CC(C3)C12` (configuration not stated), the compound was classed as inactive.

Take `COC(=O)c1ccccc1O`: the compound was classed as inactive.

With `O=C(CCCCCCCCc1cccnc1)N1CCC(C=C(c2ccccc2)c2ccccc2)CC1`, the concentration at half-maximal activity (AC50) was 22.9 µM (active).

With `C[C@](N)(Cc1ccc(O)c(O)c1)C(=O)O`, the compound was called inactive.

As to `Cn1cnc([N+](=O)[O-])c1Sc1ncnc2nc[nH]c12`, the compound was classed as inactive.

Consider `O=C1CCCCCN1`, for which the compound was called inactive.

`Oc1ccc2c(c1)-c1ccccc1C2`: the compound was classed as inactive.

As for `CC(C)=CCC/C(C)=C\CO`, the result was inactive.

In the case of `CCC(C)(C)C(=O)O[C@H]1C[C@@H](C)C=C2C=C[C@H](C)[C@H](CC[C@@H]3C[C@@H](O)CC(=O)O3)[C@H]21`, the compound was classed as inactive.

Turning to `Nc1cccc(N)c1`, the outcome was inactive.

As to `Nc1nc2ncc(CNc3ccc(C(=O)N[C@@H](CCC(=O)O)C(=O)O)cc3)nc2c(=O)[nH]1`, the outcome was inactive.

In the case of `Cn1c(=O)c2c(ncn2C)n(C)c1=O`, the result was inactive.

Turning to `O=C(OC[C@H]1O[C@@H](OC(=O)c2cc(O)c(O)c(OC(=O)c3cc(O)c(O)c(O)c3)c2)[C@H](OC(=O)c2cc(O)c(O)c(OC(=O)c3cc(O)c(O)c(O)c3)c2)[C@@H](OC(=O)c2cc(O)c(O)c(OC(=O)c3cc(O)c(O)c(O)c3)c2)[C@@H]1OC(=O)c1cc(O)c(O)c(OC(=O)c2cc(O)c(O)c(O)c2)c1)c1cc(O)c(O)c(OC(=O)c2cc(O)c(O)c(O)c2)c1`, the AC50 was 4.95 µM (active).

With `Cc1[nH]cnc1C[C@H]1CCc2c(C)c3ccccc3n2C1=O`, the concentration at half-maximal activity (AC50) was 73.7 µM (active).

`CCCCCCc1ccc(O)cc1O`: the outcome was inactive.

For `CC(=O)OC[C@H]1O[C@@](COC(C)=O)(O[C@H]2O[C@H](COC(C)=O)[C@@H](OC(C)=O)[C@H](OC(C)=O)[C@H]2OC(C)=O)[C@@H](OC(C)=O)[C@@H]1OC(C)=O`, the call was inactive.

With `O=P(OC(CCl)CCl)(OC(CCl)CCl)OC(CCl)CCl`, the AC50 is 86.6 µM (active).

Regarding `COc1ccc(-n2nc(C(F)F)cc2-c2ccc(S(C)=O)cc2)cc1` (configuration not stated), the call was inactive.

Turning to `O=C(O)c1cc(N=Nc2ccc(S(=O)(=O)Nc3ccccn3)cc2)ccc1O`, the outcome was inactive.

For `CC(C)c1cccc(C(C)C)c1N1C(=O)c2ccc(O)cc2C1=O`, the result was inactive.

Regarding `CC(=O)OCCC(C)C`, the outcome was inactive.

Turning to `O=C(O)c1cccc(N(Cc2cccnc2)c2ccc(OC(F)F)c(OC(F)F)c2)c1`, the compound was classed as inactive.

Read-out in another assay: UDP glucuronosyltransferase (UGT1A1), UGT1A1 (gene 54658)
In words: LTEA_HepaRG_UGT1A1: Life Technologies and Expression Analysis (LTEA) Assay for UDP glucuronosyltransferase (UGT1A1) using HepaRG (AID 2283538). As to conditions: mRNA level, 48 h; actives raise or lower the signal. Summed up:
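HepaRG, 48 h chemical exposure (top 100 uM, half-log 8-pt, 0.5% DMSO vehicle), duplicate wells; qRT-PCR (TaqMan, Fluidigm array) for UGT1A1 mRNA, housekeeping-normalized; bidirectional curve fit vs DMSO baseline.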
As to `O=c1n(CC2CO2)c(=O)n(CC2CO2)c(=O)n1CC1CO1` (configuration not stated), the compound was classed as inactive.

`O=C1CCC(N2C(=O)c3ccccc3C2=O)C(=O)N1` (configuration not stated): the result was inactive.

Consider `Cc1ccc(S(=O)(=O)O)cc1C`, for which the result was inactive.

For the compound `C1N2CN3CN1CN(C2)C3`, the compound was called inactive.

As for `COC(=O)c1c(Cl)c(Cl)c(C(=O)OC)c(Cl)c1Cl`, the call was inactive.

Turning to `CN(C)c1ccc(N=NS(=O)(=O)O)cc1`, the compound was classed as inactive.

For the compound `CC(C)CC(C)(O)C#CC(C)(O)CC(C)C` (configuration not stated), the compound was classed as inactive.

Regarding `O=C1OC(=O)C2C3C=CC(C3)C12` (configuration not stated), the compound was called inactive.

Turning to `COC(=O)c1ccccc1O`, the outcome was inactive.

For `O=C(CCCCCCCCc1cccnc1)N1CCC(C=C(c2ccccc2)c2ccccc2)CC1`, the AC50 was 32.9 µM (active).

Consider `C[C@](N)(Cc1ccc(O)c(O)c1)C(=O)O`, for which the compound was called inactive.

For the compound `Cn1cnc([N+](=O)[O-])c1Sc1ncnc2nc[nH]c12`, the concentration at half-maximal activity (AC50) was 0.754 µM (active).

For `O=C1CCCCCN1`, the compound was classed as inactive.

Take `Oc1ccc2c(c1)-c1ccccc1C2`: the AC50 was 30.4 µM (active).

As for `CC(C)=CCC/C(C)=C\CO`, the result was inactive.

In the case of `CCC(C)(C)C(=O)O[C@H]1C[C@@H](C)C=C2C=C[C@H](C)[C@H](CC[C@@H]3C[C@@H](O)CC(=O)O3)[C@H]21`, the result was inactive.

In the case of `Nc1cccc(N)c1`, the result was inactive.

For the compound `Nc1nc2ncc(CNc3ccc(C(=O)N[C@@H](CCC(=O)O)C(=O)O)cc3)nc2c(=O)[nH]1`, the compound was classed as inactive.

`Cn1c(=O)c2c(ncn2C)n(C)c1=O`: the result was inactive.

Turning to `O=C(OC[C@H]1O[C@@H](OC(=O)c2cc(O)c(O)c(OC(=O)c3cc(O)c(O)c(O)c3)c2)[C@H](OC(=O)c2cc(O)c(O)c(OC(=O)c3cc(O)c(O)c(O)c3)c2)[C@@H](OC(=O)c2cc(O)c(O)c(OC(=O)c3cc(O)c(O)c(O)c3)c2)[C@@H]1OC(=O)c1cc(O)c(O)c(OC(=O)c2cc(O)c(O)c(O)c2)c1)c1cc(O)c(O)c(OC(=O)c2cc(O)c(O)c(O)c2)c1`, the AC50 was 4.66 µM (active).

Consider `Cc1[nH]cnc1C[C@H]1CCc2c(C)c3ccccc3n2C1=O`, for which the AC50 is 64.3 µM (active).

Take `CCCCCCc1ccc(O)cc1O`: the call was inactive.

For the compound `CC(=O)OC[C@H]1O[C@@](COC(C)=O)(O[C@H]2O[C@H](COC(C)=O)[C@@H](OC(C)=O)[C@H](OC(C)=O)[C@H]2OC(C)=O)[C@@H](OC(C)=O)[C@@H]1OC(C)=O`, the call was inactive.

Turning to `O=P(OC(CCl)CCl)(OC(CCl)CCl)OC(CCl)CCl`, the half-maximal activity concentration (AC50) was 88.6 µM (active).

Consider `COc1ccc(-n2nc(C(F)F)cc2-c2ccc(S(C)=O)cc2)cc1` (configuration not stated), for which the AC50 is 39.6 µM (active).

As to `O=C(O)c1cc(N=Nc2ccc(S(=O)(=O)Nc3ccccn3)cc2)ccc1O`, the outcome was inactive.

As for `CC(C)c1cccc(C(C)C)c1N1C(=O)c2ccc(O)cc2C1=O`, the AC50 is 10.8 µM (active).

Regarding `CC(=O)OCCC(C)C`, the compound was classed as inactive.

On to `O=C(O)c1cccc(N(Cc2cccnc2)c2ccc(OC(F)F)c(OC(F)F)c2)c1`, for which the AC50 was 25 µM (active).
